Compound activity: PubChem, National Center for Advancing Translational Sciences (NCATS)
Hits are enriched below; roughly 9.4% of the tested compounds scored in any of these assays.
Pf growth 48h: P. falciparum growth inhibition at 48 hours (one generation) | 310,000 tested, 5.9% active | P. falciparum luciferase growth in erythrocytes, 48 h | AID 504832 | Potency, µM (top dose mostly 28.7 µM), for the others: at the top dose activity change, negative = inhibition, usual class: inhibitors; also: % is scaled to controls: 0 for no effect and ±100 for the full control effect
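Luciferase-expressing parasites in RBCs, 2% Hct / 0.1% parasitemia final; RPMI 1640 + 0.5% Albumax; 37 C, 5% CO2, one generation; luminescence read-out, lower signal = inhibition.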
Pf growth 96h: inhibits malaria parasite growth, 96 h | Potency, µM (series often up to 28.7 µM), inactives show at the top dose activity change, negative = inhibition, usual class: inhibitors | 320,000 tested, 6.9% active | P. falciparum luciferase reporter growth, 96 h | AID 504834; also: % is scaled to controls: 0 for no effect and ±100 for the full control effect
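Plates of compound plus infected erythrocytes (2% hematocrit, 0.05% parasitemia final) incubate 96 hours, 37 C, 5% CO2. Detection reagent added; reduced luminescence from the parasites' luciferase reporter flags inhibition.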
SARS PLP yeast: SARS-CoV PLP inhibition in yeast | S. cerevisiae expressing SARS-CoV PLpro, growth rescue | Potency, µM (top dose mostly 32.9 µM), for the others: at the top dose activity, positive = growth rescue, usual class: activators | 330,000 tested, 0.19% active; calls by dose curve; also: 0% is about no effect; nearly all actives have a fitted effect of over 55% in size
AMA1-RON2 inh: AMA1-RON2 (P. falciparum) interaction inhibition; AlphaScreen AMA1-biotinylated RON2 peptide binding; Potency, µM (top dose mostly 58.2 µM), without a hit: top-dose activity change, negative = inhibition, most hits filed as inhibitors; 360,000 tested, 0.2% active;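 also: 0% = vehicle wells and -100% = peptide control; nearly all actives have a fitted effect of over 45% in size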
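AMA1 (3D7) with his tag at 25 nM final met compounds first, then biotinylated RON2 peptide at 25 nM; detection used donor plus acceptor beads, 10 µg/mL apiece, read by AlphaScreen after 30 min at room temperature.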
* marks the source's active call; other numbers are inactive results; ! = not active in a repeat; [ ] = another dose, or the depositor's remark. Unless noted, calls follow the shape of the dose curve; as a rule, active = well fitted curve in the direction sought with a large enough effect; inconclusive = small, poorly fitted or top-dose-only effect, or another doubt; inactive = no such curve, though single readings can be large; an effect the other way counts as inactive or inconclusive. Potency is read from the fitted curve at half-maximal effect.

How did CSc1ccc(/C=C/C(=O)OCC(=O)NC2CCCCCC2)cc1 do in these assays?
AMA1-RON2 inh: 31%

Results for COc1cc(S(=O)(=O)NC2CCCCC2C)ccc1F (centres undefined) ?
Pf growth 48h: 4%; Pf growth 96h: 21%; SARS PLP yeast: -16%; AMA1-RON2 inh: -5%

What do the screens show for `COc1ccc(OC)c(/C=N/NC(=O)c2ccc3nc[nH]c3c2)c1`?
Pf growth 48h: 38%; Pf growth 96h: 39%; SARS PLP yeast: 0%; AMA1-RON2 inh: 14%

Results for CCc1nnc(NS(=O)(=O)c2ccc(NC(=O)c3ccc(S(=O)(=O)N(CC)CC)cc3)cc2)s1 ?
Pf growth 48h: 13µM*; Pf growth 96h: 10%; SARS PLP yeast: 1%; AMA1-RON2 inh: 7%

How did CCOc1cc2[nH]c(=S)n(C(C)C)c(=O)c2cc1OCC do in these assays?
Pf growth 96h: 8.3µM*; SARS PLP yeast: 9%; AMA1-RON2 inh: 10%

What do the screens show for `CC(C)c1ccccc1OCC(=O)Nc1cc(S(=O)(=O)N2CCOCC2)ccc1N1CCCC1`?
Pf growth 48h: 5.2µM*; Pf growth 96h: inconclusive; AMA1-RON2 inh: -26%

What do the screens show for `Cc1ccn2c(=O)c(C(=O)NC3CCCCC3C)c(O)nc2c1` (centres undefined)?
Pf growth 48h: 2.3µM*; Pf growth 96h: inconclusive; SARS PLP yeast: -1%; AMA1-RON2 inh: -22%

How did O=[N+]([O-])c1cccc(CSc2ncnc3ccccc23)c1 do in these assays?
Pf growth 48h: -3%; Pf growth 96h: inconclusive; SARS PLP yeast: -10%; AMA1-RON2 inh: -18%

How did COc1ccc(-n2cc(CNC3CCC(O)CC3)c(-c3cccc(F)c3)n2)cc1 (centres undefined) do in these assays?
Pf growth 48h: inconclusive; Pf growth 96h: inconclusive; SARS PLP yeast: 0%; AMA1-RON2 inh: -5%

How did COc1ccc2ccccc2c1/C=N/NC(=S)Nc1cc(S(=O)(=O)N2CCOCC2)ccc1N1CCOCC1 do in these assays?
Pf growth 48h: 5.2µM*; Pf growth 96h: 1.7µM*; SARS PLP yeast: 11%; AMA1-RON2 inh: 63%

Results for COc1cccc(NC(=O)Cc2nnc(SCC(=O)NC3=NCCS3)n2C)c1 ?
Pf growth 48h: -17%; Pf growth 96h: 17%; SARS PLP yeast: 0%; AMA1-RON2 inh: 2%

How did CCCS(=O)(=O)c1nc(S(=O)(=O)c2ccc(C)cc2)c(N2CCC(C)CC2)s1 do in these assays?
Pf growth 48h: inconclusive; Pf growth 96h: 15µM*; SARS PLP yeast: -2%; AMA1-RON2 inh: 24%

What do the screens show for `CC(C)(C)OC(=O)NCCCCCNC(=O)c1[nH]cnc1C(=O)N[C@@H](Cc1ccccc1)C(=O)OCc1ccccc1`?
Pf growth 48h: 8.3µM*; Pf growth 96h: 12µM*; SARS PLP yeast: 0%; AMA1-RON2 inh: 126%

Results for Cc1cc(C)c(COCc2cc(/C=N/O)c(C)cc2C)cc1/C=N/O ?
Pf growth 96h: 10µM*; SARS PLP yeast: -5%; AMA1-RON2 inh: -7%

How did CCOC(=O)C(C)Sc1nnc(CNC(=O)c2ccc(OC)cc2)n1C1CCCCC1 (centres undefined) do in these assays?
Pf growth 48h: inconclusive; Pf growth 96h: -9%; SARS PLP yeast: 1%; AMA1-RON2 inh: -8%

Results for Cc1ccc(NC2c3ncccc3C(=O)N2C2CCCCC2)cc1C (centres undefined) ?
Pf growth 48h: 10µM*; Pf growth 96h: 33%; SARS PLP yeast: -3%; AMA1-RON2 inh: 1%

How did COc1ccc(OC)c(-n2c(-c3ccc(O)cc3O)n[nH]c2=S)c1 do in these assays?
Pf growth 48h: inconclusive; Pf growth 96h: 0.013µM*; SARS PLP yeast: -1%; AMA1-RON2 inh: 64%

What do the screens show for `CCCNC(=O)NNC(=O)c1cc(-c2ccc3c(c2)OCO3)nc2ccccc12`?
Pf growth 48h: inconclusive; Pf growth 96h: -14%; SARS PLP yeast: 2%; AMA1-RON2 inh: 52%

How did Cc1onc(-c2c(F)cccc2Cl)c1C(=O)OCC(=O)NC(N)=O do in these assays?
Pf growth 48h: 11%; Pf growth 96h: 30%; SARS PLP yeast: 2%; AMA1-RON2 inh: 9%

Results for COc1ccc(C(=O)CCC(=O)NCc2cc(OC)cc(OC)c2)cc1 ?
Pf growth 48h: inconclusive; Pf growth 96h: 1%; SARS PLP yeast: -18%; AMA1-RON2 inh: -5%

How did Cc1cc(Nc2nc3ccccc3nc2Cl)n(-c2ccc([N+](=O)[O-])cc2)n1 do in these assays?
Pf growth 96h: 1µM*; SARS PLP yeast: 1%; AMA1-RON2 inh: 3%

How did CO/N=C(\C(=O)N[C@@H]1C(=O)N2C(C(=O)O)=C(COC(C)=O)CS[C@@H]12)c1csc(N)n1 do in these assays?
Pf growth 48h: 1%; Pf growth 96h: 0%

What do the screens show for `Cn1cc(C(=O)N/N=C/c2c(O)ccc3ccccc23)ccc1=O`?
Pf growth 48h: 2.6µM*; Pf growth 96h: 28%; SARS PLP yeast: 1%; AMA1-RON2 inh: inconclusive

How did Cc1ccc2nc(SCC(=O)c3ccc(O)cc3O)[nH]c2c1 do in these assays?
Pf growth 48h: 77%; Pf growth 96h: inconclusive; SARS PLP yeast: -1%; AMA1-RON2 inh: 0%

What do the screens show for `CCOc1ccc(-n2c(-c3ccc(OC)cc3)c[n+]3c2CCCCC3)cc1`?
Pf growth 48h: 0.74µM*; Pf growth 96h: inconclusive; SARS PLP yeast: -3%; AMA1-RON2 inh: 4%

How did COc1cc2c(cc1OC)CN(C(=O)CN1CCN(S(=O)(=O)c3ccccc3)CC1)CC2 do in these assays?
Pf growth 48h: inconclusive; Pf growth 96h: 13µM*; SARS PLP yeast: -3%; AMA1-RON2 inh: -6%

What do the screens show for `CC(C)CC(c1nnnn1CC1CCCO1)N1CCN(c2nc3ccccc3s2)CC1` (centres undefined)?
Pf growth 48h: inconclusive; Pf growth 96h: 130%; SARS PLP yeast: 2%; AMA1-RON2 inh: 8%

What do the screens show for `CCOC(=O)c1ccc(NC(=O)c2cccc(S(=O)(=O)N3CCN(C(C)=O)CC3)c2)cc1`?
Pf growth 48h: inconclusive; Pf growth 96h: 9.3µM*; SARS PLP yeast: 0%; AMA1-RON2 inh: -1%

How did COc1ccc(CN(Cc2cccnc2)S(=O)(=O)c2ccc(-n3cnnn3)c(OC)c2)cc1 do in these assays?
Pf growth 48h: 12µM*; Pf growth 96h: 22%; SARS PLP yeast: -19%; AMA1-RON2 inh: 12%

What do the screens show for `COc1cccc(C2=CC(c3ccccc3)n3ncnc3N2)c1` (centres undefined)?
Pf growth 48h: inconclusive; Pf growth 96h: inconclusive; SARS PLP yeast: 8%

How did CC1CCCCN1CCNC(=O)c1ccc2c(c1)N(Cc1ccccc1F)C(=O)c1ccccc1S2=O (centres undefined) do in these assays?
Pf growth 48h: inconclusive; Pf growth 96h: 5.9µM*; SARS PLP yeast: 8%; AMA1-RON2 inh: 7%

What do the screens show for `CC(C)c1ccc(Nc2nc(N3CCOCC3)nc(N3CCOCC3)n2)cc1`?
AMA1-RON2 inh: -3%

Results for CCOc1cc(/C=C2/C(=N)N3C(=NC2=O)SN=C3S(=O)(=O)CC)ccc1OC(=O)c1ccco1 ?
Pf growth 48h: -4%; Pf growth 96h: 10µM*; SARS PLP yeast: -2%; AMA1-RON2 inh: -11%

Results for N/C(=N\OC(=O)Cc1ccccc1)c1ccncc1 ?
Pf growth 48h: 2%; Pf growth 96h: -6%; SARS PLP yeast: -1%; AMA1-RON2 inh: 2%
